NS1 function inh – blocks influenza NS1 protein function. Potency, µM (titrated, usually from 46.1 µM), for inactives: top-dose activity, positive = more growth. 0.4% of 270,000 active; calls by dose curve; further: actives are rising curves; nearly all actives have a fitted effect of over 50% in size
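Growth recovery, yeast-based: influenza A NS1 expressed in S. cerevisiae causes slow growth, and suppressors are detected by OD600. The parent strain without NS1 is used as positive control.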
Pf growth 48h – inhibits P. falciparum growth in the first generation, 48 h; 5.9% of 310,000 active; Potency, µM (series often up to 28.7 µM), without a hit: top-dose activity change, negative = inhibition, hits mostly inhibitors; P. falciparum luciferase growth in erythrocytes, 48 h; further: on the % scale 0 is the no-effect control and ±100 the full control effect
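Erythrocytes infected with P. falciparum carrying an integrated firefly luciferase reporter (2% hematocrit, 0.1% parasitemia final) were exposed to compounds in RPMI 1640 with 0.5% Albumax at 37 C, 5% CO2. Growth inhibition was scored as reduced luminescence.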
VACV mCherry inh – vaccinia inhibition (mCherry reporter); Potency, µM (highest dose often 36.5 µM), without a hit: top-dose activity change, negative = inhibition, usual class: inhibitors; 0.63% of 310,000 active; Vaccinia virus mCherry reporter infection, fluorescence; AID 720579; calls by dose curve; tested in A549 cells; further: on the % scale 0 is the no-effect control and ±100 the full control effect; nearly all actives have a fitted effect of over 35% in size
Pf growth 96h – P. falciparum growth inhibition at 96 hour, primary screen for plastid delayed-death inhibitors. Potency, µM (titrated, usually from 28.7 µM), for inactives: at the top dose activity change, negative = inhibition, actives largely listed as inhibitors. P. falciparum luciferase reporter growth, 96 h. AID 504834. 6.9% of 320,000 active; further: on the % scale 0 is the no-effect control and ±100 the full control effect
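Infected RBCs, 2% Hct / 0.05% parasitemia final; luciferase-reporter P. falciparum; cpd 96 h, 37 C, 5% CO2; luciferase detection reagent; luminescence.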
HCV inh – blocks hepatitis C virus; Huh7.5.1 HCVcc-Cre infection, luciferase reporter, 44 h; Potency, µM (series often up to 41.8 µM), inactives show at the top dose activity change, negative = inhibition, actives largely listed as inhibitors; 3.4% of 340,000 active; further: on the % scale 0 is the no-effect control and ±100 the full control effect
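Infectious HCVcc-Cre (~0.5 moi) was added to cells just after compound, with cells seeded 4 h earlier at 1,000 per well. Luciferase activity after 44 h culture reported infection; substrate was incubated 15 min at room temperature before reading.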
Vaccinia Venus – inhibitors of vaccinia virus (Venus reporter). AID 720580. Potency, µM (doses to about 36.5 µM), without a hit: at the highest dose activity change, negative = inhibition, actives largely listed as inhibitors. 0.46% of 330,000 active. Vaccinia virus Venus reporter expression, fluorescence; calls by dose curve; tested in A549 cells; further: on the % scale 0 is the no-effect control and ±100 the full control effect; nearly all actives have a fitted effect of over 30% in size
Active calls of the source: *; i = inactive; ? = inconclusive; . = not tested or not shown. Only some compounds are listed: those with a hit (about 11% of all), similar ones and a draw of the others. Unless noted, the call rests on the fitted dose curve; in most records, active means well fitted inhibition curve with a large enough effect; inconclusive means small, poorly fitted or top-dose-only effect, or another doubt; inactive means no such curve, though single readings can be large or run the other way. Potency means the concentration at half of the fitted maximal effect.

SMILES	NS1 function inh	Pf growth 48h	VACV mCherry inh	Pf growth 96h	HCV inh	Vaccinia Venus
COc1ccc(CCN2CCCC(CN(C)Cc3cc(OC)c(OC)c(OC)c3)C2)cc1 (configuration not stated)	-20.4%	?	-17.0%	?	?	-12.7%
CCN(CC(=O)NCc1ccc(Cl)cc1)C(=O)CN1C(=O)NC(C)(c2ccccc2)C1=O (configuration not stated)	3.0%	49.2%	-15.9%	?	12.0%	-15.3%
COc1ccccc1N1CC(C(=O)Nc2ccc(S(=O)(=O)N3CCCC3)cc2)CC1=O (configuration not stated)	.	.	i	.	-0.9%	2.8%
COc1ccc(C(C#N)CC(=O)c2ccc3c(c2)OCO3)cc1OC (configuration not stated)	.	.	i	.	.	-10.6%
COc1ccc(NC(=O)c2c(NC(=O)CNCc3ccco3)sc3c2CCC3)cc1	-15.9%	2.62µM*	.	?	-5.7%	-25.5%
CCN(Cc1cccc(S(=O)(=O)O)c1)c1ccc(C(=C2C=CC(=[N+](CC)Cc3cccc(S(=O)(=O)O)c3)C=C2)c2ccccc2S(=O)(=O)[O-])cc1	.	.	?	.	.	-10.8%
CC(NC(=O)C12CC3CC(C1)CC(n1cncn1)(C3)C2)C12CC3CC(CC(C3)C1)C2 (configuration not stated)	-4.5%	11.7µM*	.	11.7µM*	-9.7%	-27.1%
NC(=O)[C@@H]1CCCN1C(=O)[C@@H](Cc1cnc[nH]1)NC(=O)[C@@H]1CCC(=O)N1	.	10.4%	-9.0%	-10.8%	19.8%	-6.0%
CCOC(=O)c1ccc(NC(=S)N2CCN(CCNC3=CC(=O)CC(C)(C)C3)CC2)cc1	.	0.0262µM*	i	-18.2%	-12.6%	-13.3%
COC(=O)c1ccccc1NC1=C/C(=N\S(=O)(=O)c2ccc(C(=O)O)cc2)c2ccccc2C1=O	-16.9%	1.47µM*	25.1µM*	12.8%	10µM*	?
CCCCOc1ccc(C(=O)Nc2sc3c(c2C(=O)OCC)CCCCC3)cc1	.	.	-10.7%	.	.	-6.9%
COc1ccc(C(=O)CN2C(=O)NC3(CCCc4ccccc43)C2=O)cc1OC (configuration not stated)	6.1%	8.28µM*	.	1.31µM*	-3.3%	.
CCOc1ccccc1-n1c(SCC(N)=O)nnc1-c1ccccc1	6.7%	-10.2%	.	.	20.4%	.
Cn1cc(/C=C/C(=O)N2CCCC(C(=O)c3ccc(C(C)(C)C)cc3)C2)cn1 (configuration not stated)	-1.1%	-18.9%	-1.1%	19.5%	-2.3%	-5.7%
Cc1cc(C)c(C#N)c(SCCS(=O)(=O)c2ccc(Cl)cc2)n1	-6.7%	?	4.47µM*	-20.8%	?	?
C[N+]12CCCC[C@@H]1CCC(=C(c1cccs1)c1cccs1)C2 (some centres not stated)	.	4.26µM*	.	-9.0%	.	.
COc1ccccc1Cn1c(C)c(C(=O)NCCC#N)sc1=O	.	.	-7.1%	.	.	-4.4%
CSC(=S)NN=C(C)c1cccc(C)n1	.	.	?	.	3.98µM*	?
COC(=O)c1cccc(N(C(=O)c2ccco2)C(C(=O)NC2CCCC2)c2ccc(N3CCOCC3)cc2)c1 (configuration not stated)	-7.5%	10.4µM*	-5.4%	31.8%	4.4%	5.2%
COc1cc2c(cc1NC(=O)CSc1cccc[n+]1[O-])oc1ccccc12	-6.4%	20.2%	i	-10.5%	?	-10.3%
CCOC(=O)N1CCC(N(CCN(C)C)C(=S)Nc2cccc(OC)c2)CC1	.	-5.3%	-20.8%	7.38µM*	-2.7%	-5.3%
CCCCOc1ccc(C(=O)Nc2nc3c(s2)CC(C)CC3)cc1 (configuration not stated)	.	.	-10.4%	.	.	0.5%
Cc1ccc([N+](=O)[O-])c(OCC(=O)OCC(=O)c2ccccc2)c1	-10.1%	11.1%	-3.0%	0.928µM*	-8.8%	-4.6%
O=C(CSc1ncn(-c2ccccc2)n1)N1CCc2ccccc21	-6.8%	20.8%	-23.1%	10.4µM*	-5.1%	-8.9%
COc1ccc(C2c3[nH]c4ccccc4c3C[C@H]3C(=O)N(c4ccccc4C(=O)N4CCC[C@H]4C(=O)O)C(=O)N23)cc1 (some centres not stated)	18.2%	9.28µM*	1.0%	?	2.4%	-1.2%
SMILES	NS1 function inh	Pf growth 48h	VACV mCherry inh	Pf growth 96h	HCV inh	Vaccinia Venus
COc1ccccc1S(=O)Cc1ccc(C(=O)NC2CCCC2)o1 (configuration not stated)	7.4%	.	i	?	-0.8%	-12.0%
COc1cc(C2CC(=O)c3cnc(N4CCN(Cc5ccccc5)CC4)nc3C2)cc(OC)c1OC (configuration not stated)	-41.5%	9.28µM*	?	-13.1%	?	-13.9%
O=C(CSC1=NCCS1)c1ccc(Cl)cc1	.	10.4µM*	i	?	?	-16.7%
Cc1cccc(CNc2ccc(C(CC(N)=O)NC(=O)Cc3cccc4ccccc34)cc2[N+](=O)[O-])c1 (configuration not stated)	12.2%	?	-8.4%	-12.4%	-29.0%	-12.6%
COC(=O)C1=C(C)NC(C)=C(C(=O)OC(C)C)[C@H]1c1cccc2nonc12	.	4.55µM*	.	2.56µM*	.	.
Brc1ccc(OCCCCN2CCCCC2)cc1	?	-27.2%	.	5.22µM*	-9.6%	.
CCCCOCCCNCc1cccn1CCN1CCOCC1	-4.0%	-26.6%	i	0.0%	4.8%	-9.9%
CC(C)OC(=O)C(C(=O)C(F)(F)F)c1cc(NS(=O)(=O)c2ccc3ccccc3c2)c2ccccc2c1O (configuration not stated)	27.7%	9.28µM*	-17.3%	3.29µM*	?	10.9%
CC(=O)C(N=Nc1ccccc1)(Sc1nnc(-c2ccccc2)n1-c1ccccc1)C(C)=O	-7.6%	?	.	11.7µM*	?	.
O=C(Cc1n[nH]c(=O)c2ccccc12)Nc1cccc(S(=O)(=O)N2CCCC2)c1	1.5%	?	-2.7%	?	?	-5.9%
O=c1c(Cl)c(NCc2ccc(F)cc2)cnn1C12CC3CC(CC(C3)C1)C2	1.2%	13.1µM*	-12.3%	28.2%	-23.4%	-7.4%
CCCCNC(=O)c1nc(-c2cc3ccccc3[nH]2)oc1-c1cccc(C(F)(F)F)c1	.	.	?	.	.	-2.1%
CCc1c(C)nc(SCc2nc(-c3ccccc3)no2)[nH]c1=O	.	.	i	.	.	-8.5%
COc1ccc(C(=O)Nc2ccc(S(=O)(=O)N3CCc4ccccc43)cc2)cc1	.	.	?	.	11.2µM*	-27.4%
O=c1[nH]c(N/N=C/c2ccccc2)nc2ccccc12	-18.6%	-3.3%	.	1.5%	7.7%	.
O=C(NC1CCCC1)C(Cc1ccccc1)n1cccc1 (configuration not stated)	-1.8%	4.3%	9.0%	?	0.7%	-1.0%
Cc1cc(F)ccc1NC(=O)C1CCN(C(=O)Nc2ccccc2)CC1	.	0.7%	-13.6%	-7.4%	0.4%	-6.0%
CCCS(=O)(=O)N1CCC(C(=O)NCCC(C)C)CC1	.	4.5%	.	33.0%	4.1%	.

Source: PubChem
